Compound activity as filed in PubChem BioAssay.
Pf Dd2 growth – qHTS Primary assay for Inhibitors of Plasmodium falciparum Dd2 growth in vitro. P. falciparum Dd2 growth, SYBR Green, 72 h. Potency, µM (highest dose often 28.9 µM), for the others: top-dose activity, negative = inhibition, hits mostly inhibitors. 120,000 compounds, 4.3% hits. AID 1347417, 2020; active = well fitted inhibition curve with a large enough effect;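 also: plate controls were DMSO vehicle for no effect and reference drug for full effect; nearly all actives have a fitted effect of over 65% in size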
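Readout: SYBR Green fluorescence, 485 nm excitation, 535 nm emission, after ~16 h lysis at 37C. Before that, Dd2-infected red cells (2.5% hematocrit) grew 72 h with compound, 29 uM top final concentration.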
Active calls of the source: *; i = inactive; [ ] = dose if it differs, or a comment. The full list was thinned out, with hits kept by preference. Potency is read from the fitted curve at half-maximal effect.

SMILES | Pf Dd2 growth
CC(C)(C)OC(=O)N1CCC(c2c(C(=O)NC3CCN(Cc4ccccc4)CC3)cnn2-c2ccc(F)cc2F)CC1 | 11µM*
CCn1cc(S(=O)(=O)N2CCCCCCNC(=O)[C@@H]3CCCC[C@@H]32)cn1 | 8%
CC1=C(C(=O)Nc2ccc(C)cc2C)C(c2ccc(Br)cc2)n2ncc(C(=O)Nc3cccc(C)c3)c2N1 (stereo not drawn) | 1.1µM*
O=C(C1CCCC1)N1CC2(CCN(CC3CC3)C2)Cc2ccccc21 (stereo not drawn) | 8.9µM*
CC(=O)NC1(C)CCN(Cc2ccc(-c3ccc4ccccc4c3)cc2)C1 (stereo not drawn) | 10µM*
CCOc1ccccc1NC(=O)c1c(NC(=O)COc2ccccc2)sc2c1CCCC2 | 54%
Cc1nnc(C2CCCCCN2S(=O)(=O)c2cccnc2)o1 (stereo not drawn) | i
CCN(Cc1cnn(CC)c1)C(=O)c1ccc(N2CC3CC(C2)[C@H]2CCCC(=O)N2C3)nc1 (stereo partly drawn) | 13%
CCOc1ccccc1CN1CCC2(CCN([S+](=O)([O-])c3cccc(C(F)(F)F)c3)CC2)Oc2ccccc21 | 8.9µM*
COC(=O)N1CCCCC(NC(=O)CCCc2nc(-c3ccccc3C)no2)C1 (stereo not drawn) | -19%
Cc1ccccc1-c1cnc2[nH]cc(CC(=O)Nc3ccccc3)c2c1 | i
c1cn(-c2ccc3ncsc3c2)c(-c2cc3n(n2)CCCNC3)n1 | 0%
COc1ccc(CC(=O)Nc2ccc3ncnc(N4CCCCC4)c3c2)c(Cl)c1 | -22%
COc1ccccc1OCc1nc2c(n1Cc1ccccc1)C(=O)N(CC1CC1)CCN2 | i
Cc1ccc(C(=O)NC2CCN(c3cc(-c4ccccc4)[nH]n3)CC2)c(C)c1 | i
COc1ccc(C(=O)N2CCCCCCNC(=O)CC2)cc1 | -23%
COc1ccc(-c2nc(-c3c(C)noc3C)cc3cc(C(C)C)oc23)cn1 | 8.9µM*
Cc1ncc2c(n1)CCCN(CC(=O)NC1CC1)C2=O | 35%
CC(=O)NC[C@H]1CCN(S(=O)(=O)c2ccc(C#N)cc2)C[C@H]1N(C)C | -3%
CC(C)C(=O)N1CC(Oc2ccccc2-c2nc(C3CC3)no2)C1 | 7%
CCc1csc(CNC(=O)c2ccc(N3CC[C@H](O)C3)nc2)n1 | -6%
COc1ccc2[nH]cc(CCNC(=O)CCC3CCN(C(=O)c4ccccc4)CC3)c2c1 | -29%
CCOC(=O)C1CCN(C(=O)Cn2ncc3c4ccccc4n(Cc4ccccc4F)c3c2=O)CC1 | -15%
CC(C)c1ccc(C2=CC(c3cccc(Cl)c3)n3ncnc3N2)cc1 (stereo not drawn) | 16%
CN1C(=O)C(CC(=O)N2CC(n3cccn3)C2)(Cc2ccccc2)c2ccccc21 (stereo not drawn) | -12%
SMILES | Pf Dd2 growth
Cc1ccccc1-c1nc(CS(=O)(=O)CC(=O)Nc2c(C)cccc2C)c(C)o1 | 4%
O=C(c1cc(C2CC2)nc2onc(C3CCCNC3)c12)N1CCOCC1 (stereo not drawn) | 13%
Cc1ccc(NC(=O)Cn2cc(C(=O)c3ccccc3)c3ccccc32)c(C)c1 | 7%
O=C(O)c1cccc(-c2cnc3ccccc3c2)c1 | 31%[44.1 µM]
COc1ccc(-n2cc(CN3CCN(C)C(C)C3)c(-c3cccc(F)c3)n2)cc1 (stereo not drawn) | -14%
COc1ccc(C(=O)N2CCC(c3n[nH]c(=O)n3-c3ccc(C)cc3)CC2)cn1 | i
CCN(CC)c1cc(C)c2cc(NC(=O)c3ccc(OC)c(OC)c3)ccc2n1 | -2%
N#Cc1cccc(CN2CC(COc3ccccc3)C3(C2)CN(c2ccccc2)C3)c1 (stereo not drawn) | -18%[44.1 µM]
CCCc1noc(-c2cn(C3CCN(C(=O)c4ccc(OCC)cc4)CC3)nn2)n1 | 194%
COc1ccccc1-n1c(/C=C/c2c(C)n(C)c3ccccc23)nc2ccccc2c1=O | 4µM*
COc1ccc(NC(=O)O[C@@H]2CC[C@]3(C)C(CC[C@@H](O)[C@H]3CC(=O)N3CCC[C@H]3CO)[C@]2(C)CO)cc1 (stereo partly drawn) | -21%
O=C(c1cccc(Cl)c1)N1CCC(c2n[nH]c(=O)n2-c2ccccc2)CC1 | i
COc1ccc(C(=O)NCCc2noc(-c3ccncc3)n2)cn1 | 2.5µM*
COC[C@@H]1CN(S(=O)(=O)c2cccc(C)c2)C[C@H]1c1nc(C)no1 | -2%
O=C(Cn1cccc1-c1nc(-c2ccccc2)no1)Nc1cc(F)cc(F)c1 | 10%
Cc1cc(=O)n(CC(=O)Nc2ccc(Br)cc2)c(N2CCC(C)CC2)n1 | -24%
CCn1nccc1C(=O)N1C[C@@H](Oc2ccccc2)C[C@H]1C(=O)NC1CC1 | 23%
CN1CC(=O)N(C2CCCNCC2)Cc2c1ncnc2N1CCC(N2CCOCC2)CC1 (stereo not drawn) | 9%
CC(C)NC(=O)N1CCC2(CCCCO2)CC1 | -3%
COc1ccc2[nH]c(C(=O)N3CCC4(CC3)CC(c3nc(C)no3)N(C)C4)cc2c1 (stereo not drawn) | 7.9µM*
Cc1ccccc1-c1nnc(CN2CCN(c3cc(Cl)ccc3C)CC2)o1 | -10%
COc1ccc(Nc2ncc3c(n2)CCN(Cc2cc(Br)cs2)C3)c(OC)c1 | 46%
COC1CCCN(c2ncc(C(C)(C)C(=O)O)c(N3CCOCC3)n2)C1 (stereo not drawn) | 14%
O=C(O)CCn1ncc2cc(OC3CCN(C(=O)Oc4ccccc4)CC3)ccc21 | i
O=C1CCN(Cc2ccncc2F)CCCC(c2nc(-c3cccnc3)no2)CCN1 (stereo not drawn) | i
SMILES | Pf Dd2 growth
CC(=O)N1CCCC1c1nc(C2CN(S(=O)(=O)c3cccs3)C2)no1 (stereo not drawn) | -9%
COc1ccc(S(N)(=O)=O)cc1C(=O)N1CCC2(CN(C)C(=O)O2)C1 (stereo not drawn) | 7%
CCCN(CC1CCOC1)S(=O)(=O)c1cccc(Cl)c1 (stereo not drawn) | 41%[5.79 µM]
CN(Cc1ccc2c(c1)OCO2)Cc1cc2n(n1)CCNC2 | 0%
COc1ccc(CCNC(=O)c2cnn(-c3cccc(C)c3)c2C2CCN(C(=O)OC(C)(C)C)CC2)cc1OC | 11µM*
CN(C)[C@H]1C[C@@H](Cc2cc(COc3ccccc3)on2)C1(C)C | i
COc1ccc(S(=O)(=O)N2CC[C@H](NC(=O)c3ccncc3)C[C@H]2C(=O)N[C@@H](CC2CCCCC2)C(N)=O)cc1 | i
Cc1cccc(CCNC(=O)[C@@H]2C[C@@H](O)CN2C2CCNCC2)c1 | -13%
CS(=O)(=O)N1CCCN(C(=O)c2ccsc2)CCNC(=O)CC1c1ccccc1 (stereo not drawn) | 3%
Cc1ccc(CNC(=O)c2ccc3c(c2)N(Cc2ccccc2F)C(=O)c2ccccc2S3(=O)=O)cc1 | i
Cc1ccccc1NC(=O)c1ccc2nc(Cc3ccccc3)oc2c1 | 12%
COc1ccc(Cn2cc(C(=O)c3ccc(C)c(C)c3)c(=O)c3ccccc32)cc1 | 11µM*
CS(=O)(=O)N(C1CC1)C1CCOC2(CCN(C(=O)NCc3ccccc3)CC2)C1 (stereo not drawn) | i
COc1ccc(C(=O)N2CCCOCCNC(=O)[C@@H]3CCCC[C@@H]32)cc1F | -23%
Cc1cc(C(=O)N(CCC(=O)NCCC(C)C)CCC(C)C)c(C)o1 | 11µM*
O=C(N[C@@H]1CN(C2CCSCC2)C[C@H]1CO)c1cccnc1 | 42%
C#CCN(C)C(=O)C[C@@H]1c2nc(-c3cccnc3)sc2C[C@@H]2[C@](C)(CO)[C@H](O)CC[C@]21C | -19%
CCCCc1nn(CC(=O)N2CCN(c3ccccn3)CC2)c(=O)n1CC | -13%
Cc1ccc(C)c(OCCn2cc(C(=O)c3ccco3)c3ccccc32)c1 | 1µM*
O=C(O)c1cn2ccnc(-c3ccc(F)cc3)c2n1 | -13%
